Measurements from PubChem BioAssay.
A number with no mark means an inactive call. Entries that show only a call come without a potency. For some assays here: Potency and affinity values are given separately. Calls of active or inactive are those of the source. Unless noted, the rule behind the calls is not given here.

Experiments:
[1] = antimalarial activity against Dd2 strain (AID 2302;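 active = growth inhibition above 50% at the single 2 µM test dose, taken to imply half-maximal potency below 2 µM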); conditions: P. falciparum Dd2 in RBCs, LDH growth readout, 72 h; at 2 µM; hits give high values
[2] = HepG2 cytotoxicity, primary screen, cytotoxicity control for P. falciparum antimalarial project, cell-based, ATP luminescence (AID 2303;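 active = inhibition above 50%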); conditions: HepG2 viability, 24-48 h, at 10 µM, hits give high values
[3] = molecular target: L-lactate dehydrogenase (Plasmodium falciparum (isolate CDC / Honduras)) (UniProt Q27743); assay: PfLDH activity inhibition – cell lysate, 3D7 strain, counter-screen for P. falciparum growth inhibition project (AID 2304); conditions: P. falciparum 3D7 crude extract, LDH APAD/NBT absorbance; at 2 µM; hits give high values
[4] = inhibition of 3D7 malaria parasite growth – strain 3D7 (AID 2306); conditions: P. falciparum 3D7 erythrocytic growth, LDH absorbance, 72 h; at 2 µM; hits give high values
[5] = molecular target: Calcium-dependent protein kinase 1 (Plasmodium falciparum (isolate 3D7)) (UniProt P62344); assay: PfCDPK1 kinase inhibitors, biochemical, TCAMS library (AID 1159585; cut-off not given, nearly all actives have IC50 up to about 0.98 µM;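 note: inhibitors leave more ATP so luminescence rises with inhibition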); conditions: recombinant PfCDPK1, Kinase-Glo ATP depletion luminescence
[6] = molecular target: Plasmodium falciparum protein kinase 6 (PK6, PF3D7_1337100) (UniProt Q8IDW1); assay: PfPK6 kinase inhibitors, biochemical, TCAMS library (AID 1159586); conditions: recombinant PfPK6, Kinase-Glo ATP depletion luminescence
[7] = molecular target: Protein kinase 7 (PK7), Plasmodium falciparum 3D7 (PF3D7_0213400) (UniProt Q7YTF7); assay: inhibition of Plasmodium PK7 catalytic activity – biochemical, TCAMS antimalarial set, Kinase-Glo luminescence (AID 1159587); conditions: recombinant PfPK7, Kinase-Glo ATP depletion luminescence
[8] = molecular target: Calcium-dependent protein kinase 4 (Plasmodium falciparum (isolate 3D7)) (UniProt Q8IBS5); assay: PfCDPK4 kinase inhibitors, biochemical, TCAMS library (AID 1159588; cut-off not given, nearly all actives have IC50 up to about 0.91 µM); conditions: recombinant PfCDPK4, Kinase-Glo ATP depletion luminescence
Chain of Calcium-dependent protein kinase 4 (Plasmodium falciparum (isolate 3D7)) (Q8IBS5 whole entry, looked up): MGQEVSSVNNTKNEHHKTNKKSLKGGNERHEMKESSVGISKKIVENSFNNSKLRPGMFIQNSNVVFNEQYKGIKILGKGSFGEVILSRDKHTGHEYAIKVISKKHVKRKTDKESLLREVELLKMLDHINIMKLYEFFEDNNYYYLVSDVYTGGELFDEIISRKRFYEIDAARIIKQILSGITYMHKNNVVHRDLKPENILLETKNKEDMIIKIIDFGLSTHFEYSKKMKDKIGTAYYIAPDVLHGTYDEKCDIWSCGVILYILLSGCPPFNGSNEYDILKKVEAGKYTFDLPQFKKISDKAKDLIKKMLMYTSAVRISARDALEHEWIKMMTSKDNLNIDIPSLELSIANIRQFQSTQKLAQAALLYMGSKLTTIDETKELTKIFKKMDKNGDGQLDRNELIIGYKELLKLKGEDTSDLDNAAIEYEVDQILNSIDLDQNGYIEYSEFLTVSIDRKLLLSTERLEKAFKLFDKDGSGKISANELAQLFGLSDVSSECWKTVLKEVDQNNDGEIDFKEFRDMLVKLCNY

Chain of Plasmodium falciparum protein kinase 6 (PK6, PF3D7_1337100) (Q8IDW1 1-305): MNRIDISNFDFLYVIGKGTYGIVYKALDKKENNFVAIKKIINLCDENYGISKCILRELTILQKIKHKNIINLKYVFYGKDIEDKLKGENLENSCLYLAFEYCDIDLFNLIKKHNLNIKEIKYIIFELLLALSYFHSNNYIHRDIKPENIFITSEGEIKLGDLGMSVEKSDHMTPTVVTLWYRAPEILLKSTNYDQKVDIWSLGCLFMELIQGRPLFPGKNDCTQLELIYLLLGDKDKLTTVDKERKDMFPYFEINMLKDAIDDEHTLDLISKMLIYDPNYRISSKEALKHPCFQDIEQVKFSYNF
Chain of Calcium-dependent protein kinase 1 (Plasmodium falciparum (isolate 3D7)) (P62344 whole entry, looked up): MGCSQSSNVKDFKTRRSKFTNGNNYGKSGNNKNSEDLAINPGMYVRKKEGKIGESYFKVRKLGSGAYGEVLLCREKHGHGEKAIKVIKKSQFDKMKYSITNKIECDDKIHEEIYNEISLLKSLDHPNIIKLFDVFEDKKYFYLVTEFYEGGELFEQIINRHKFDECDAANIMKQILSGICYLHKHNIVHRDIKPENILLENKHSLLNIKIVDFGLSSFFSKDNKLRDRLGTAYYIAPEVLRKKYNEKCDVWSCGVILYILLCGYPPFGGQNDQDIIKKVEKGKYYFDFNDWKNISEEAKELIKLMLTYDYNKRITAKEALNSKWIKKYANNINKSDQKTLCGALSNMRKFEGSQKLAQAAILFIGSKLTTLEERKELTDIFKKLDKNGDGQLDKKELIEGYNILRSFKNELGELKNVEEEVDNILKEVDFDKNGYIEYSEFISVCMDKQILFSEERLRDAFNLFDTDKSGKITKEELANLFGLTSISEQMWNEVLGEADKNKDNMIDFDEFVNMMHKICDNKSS
Chain of L-lactate dehydrogenase (Plasmodium falciparum (isolate CDC / Honduras)) (Q27743 whole entry, looked up): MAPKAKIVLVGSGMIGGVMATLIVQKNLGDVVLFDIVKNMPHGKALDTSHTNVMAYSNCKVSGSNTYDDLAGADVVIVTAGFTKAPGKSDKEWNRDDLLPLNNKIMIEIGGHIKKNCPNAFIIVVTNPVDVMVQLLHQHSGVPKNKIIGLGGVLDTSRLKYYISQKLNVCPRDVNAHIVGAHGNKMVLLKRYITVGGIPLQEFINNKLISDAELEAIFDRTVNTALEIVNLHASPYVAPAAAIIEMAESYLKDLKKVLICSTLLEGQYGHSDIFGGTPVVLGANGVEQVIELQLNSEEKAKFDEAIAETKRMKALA
Chain of Protein kinase 7 (PK7), Plasmodium falciparum 3D7 (PF3D7_0213400) (Q7YTF7 1-343): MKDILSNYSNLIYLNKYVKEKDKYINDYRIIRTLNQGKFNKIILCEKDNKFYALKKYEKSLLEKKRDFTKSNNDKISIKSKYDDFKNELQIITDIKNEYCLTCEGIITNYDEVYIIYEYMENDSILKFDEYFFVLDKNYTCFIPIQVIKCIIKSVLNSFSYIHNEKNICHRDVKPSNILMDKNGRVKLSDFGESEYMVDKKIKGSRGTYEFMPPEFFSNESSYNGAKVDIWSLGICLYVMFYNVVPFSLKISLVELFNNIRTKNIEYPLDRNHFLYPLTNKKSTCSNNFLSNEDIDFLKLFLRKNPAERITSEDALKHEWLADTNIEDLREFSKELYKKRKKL

Structure (SMILES) | growth inhibition [1] | inhibition [2] | inhibition [3] [%] | growth inhibition [4] | outcome [5] | outcome [6] | outcome [7] | outcome [8]
Cc1cnc(NCCc2ccc(F)cc2)nc1N[C@@H](CC(C)C)C(=O)Nc1ccccc1 | 29% | 19% | -1 | 87% (active) | inactive | inactive | inactive | inactive
Oc1cccc(-c2nc(-c3ccccc3)c(-c3ccc(Oc4ccc(-c5[nH]c(-c6cccc(O)c6)nc5-c5ccccc5)cc4)cc3)[nH]2)c1 | 96% (active) | 6% | 0 | 91% (active) | inactive | inactive | inactive | inactive
COc1cc2nc(Nc3ccc(N4CCOCC4)cc3)nc(N)c2cc1OC | 10% | 8% | -3 | 95% (active) | inactive | inactive | inactive | inactive
CC(=O)Nc1ncc(C(=O)Nc2ccc(-c3cccc(-c4nc5ccc(C(F)(F)F)cc5[nH]4)c3)cc2)s1 | 92% (active) | 79% (active) | 3 | 101% (active) | inactive | inactive | inactive | inactive
Cc1cccc2[nH]c(-c3ccc(-c4cccc(NC(=O)CN5CCN(C)CC5)c4)s3)nc12 | 51% (active) | 7% | -3 | 96% (active) | inactive | inactive | inactive | inactive
Nc1nc(N)c2cc(NC(=O)c3ccc(Cl)c(Cl)c3)ccc2n1 | 83% (active) | 100% (active) | 1 | 100% (active) | inactive | inactive | inactive | inactive
Cc1ccccc1C1CCN(C2CCC(NC(=O)c3cc4cc(C(C)C)ccc4[nH]3)CC2)CC1 (stereo not given) | 100% (active) | 100% (active) | -3 | 99% (active) | inactive | inactive | inactive | inactive
Nc1nc(N)c2cc(S(=O)(=O)c3ccc4ccccc4c3)ccc2n1 | 51% (active) | 14% | 3 | 95% (active) | inactive | inactive | inactive | inactive
Cc1ccc(-c2nc(Nc3ccncc3)c3ccccc3n2)s1 | 34% | 6% | 1 | 95% (active) | inactive | inactive | inactive | inactive
COc1ccc(S(=O)(=O)N2CCC(NS(=O)(=O)c3ccc(F)cc3)CC2)cc1 | -3% | 3% | 0 | 80% (active) | inactive | inactive | inactive | inactive
CNCc1ccc(-c2ccc3ccnc(N)c3c2)cc1 | 98% (active) | 46% | 5 | 94% (active) | inactive | inactive | inactive | inactive
Fc1ccc2nc(-c3cccc(-c4cccc(CNCCc5ccncc5)c4)c3)[nH]c2c1 | 88% (active) | 22% | 2 | 100% (active) | inactive | inactive | inactive | inactive
O=C(Nc1cccc(-c2cccc(-c3nc4ccc(C(F)(F)F)cc4[nH]3)c2)c1)c1csnn1 | 37% | 45% | 3 | 99% (active) | inactive | inactive | inactive | inactive
Clc1ccc2c(NN=Cc3ccccc3)ccnc2c1 | 94% (active) | -6% | -3 | 100% (active) | inactive | inactive | inactive | inactive
O=[N+]([O-])c1cccc(CNC2CCN(Cc3ccc4ccccc4c3)CC2)c1 | 22% | 12% | -3 | 100% (active) | inactive | inactive | inactive | inactive
Cc1ccc(CN2CCC(Oc3cccc(NC(=O)c4ccc(C(F)(F)F)cc4)c3)CC2)cc1 | 15% | 37% | -1 | 92% (active) | inactive | inactive | inactive | inactive
c1cncc(Oc2ccc(Nc3ccnc4cc(-c5cccc(CN6CCCCC6)c5)ccc34)cc2)c1 | 100% (active) | 33% | 4 | 101% (active) | inactive | inactive | inactive | inactive
O=C(NCC1CCC(C(=O)NCCN2CCCCC2)CC1)c1ccc(O)c(-c2ccc(Cl)c(Cl)c2)c1 (stereo not given) | 22% | -5% | -1 | 91% (active) | inactive | inactive | inactive | inactive
Cc1ccc(CN2CCCN(Cc3cccc(C(=O)Nc4ccc(C(C)(C)C)cc4)c3)CC2)s1 | 4% | 31% | -5 | 85% (active) | inactive | inactive | inactive | inactive
CCOC(=O)Cn1ccc2c(NCc3ccccc3)nc(C)nc21 | 0% | 64% (active) | -1 | 96% (active) | inactive | inactive | inactive | inactive

Structure (SMILES) | growth inhibition [1] | inhibition [2] | inhibition [3] [%] | growth inhibition [4] | outcome [5] | outcome [6] | outcome [7] | outcome [8]
CCc1c(CCNCCCCCCNC(C)Cc2ccc3c(c2CC)OCO3)ccc(OC)c1OC (stereo not given) | 64% (active) | 100% (active) | 0 | 101% (active) | inactive | inactive | inactive | inactive
COc1ccccc1OCCN(CC(O)COc1cccc2[nH]c3ccccc3c12)CC(O)COc1cccc2[nH]c3ccccc3c12 (stereo not given) | 96% (active) | 16% | -8 | 97% (active) | inactive | inactive | inactive | inactive
Cn1nc(C(F)(F)F)cc1-c1ccc(C(=O)Nc2ccc3c(c2)CNCC3(C)C)s1 | 36% | 10% | -1 | 88% (active) | inactive | inactive | inactive | inactive
CCN(CC)C(=NCCCCCCN=C(NC(N)=NCc1ccc(Cl)cc1Cl)N(CC)CC)NC(N)=NCc1ccc(Cl)cc1Cl | 99% (active) | 16% | -3 | 102% (active) | inactive | inactive | inactive | inactive
COc1cc2c(c(Cl)c1OC)CCN(C(=O)C(F)(F)F)CC2c1ccccc1 (stereo not given) | 101% (active) | 7% | 8 | 101% (active) | inactive | inactive | inactive | inactive
CCCCCCN1CCCN(Cc2ccc(C(=O)Nc3ccc(Cl)cc3)cc2)CC1 | 54% (active) | 50% (active) | 3 | 89% (active) | inactive | inactive | inactive | inactive
O=c1cc(NCCC(CNCCc2ccccc2)NCc2cc(Br)cc(Br)c2)[nH]c2ccccc12 (stereo not given) | 47% | 3% | -6 | 98% (active) | inactive | inactive | inactive | inactive
O=C(COc1cccc([N+](=O)[O-])c1)Nc1ccc(-c2nc3ccccc3[nH]2)cc1 | 5% | 12% | 7 | 99% (active) | inactive | inactive | inactive | inactive
Cn1c(NC(=O)c2ccc(CNC(=O)c3ccc(O)c(-c4ccc(Cl)c(Cl)c4)c3)cc2)nc2ccccc21 | 74% (active) | 20% | -1 | 94% (active) | inactive | inactive | inactive | inactive
CC(C)[C@H](NCC(=O)c1ccccc1)C(=O)O | 0% | 6% | -3 | 99% (active) | inactive | inactive | inactive | inactive
O=C(Nc1ccc(Cn2ncc(N3CCCNCC3)c(Cl)c2=O)cc1)Nc1cccc(C(F)(F)F)c1 | 30% | 20% | 0 | 101% (active) | inactive | inactive | inactive | inactive
CCNc1cc(C(=O)N[C@@H](Cc2ccccc2)[C@H](O)CNC(CC)c2cccc(Cl)c2)cc(N2CCCC2=O)c1 (stereo not given in full) | 99% (active) | 12% | -1 | 97% (active) | inactive | inactive | inactive | inactive
Cc1ccc(-c2nnc(-c3ccc(C(=O)NC4CCN(Cc5ccc(C#N)cc5)CC4)cc3)o2)cc1Br | 7% | 41% | -5 | 91% (active) | inactive | inactive | inactive | inactive
O=S(=O)(NCCN1CCCC1)c1ccc(-c2ccc(CNCc3ccc(F)cc3)cc2)cc1F | 21% | 40% | 2 | 82% (active) | inactive | inactive | inactive | inactive
CN(C)S(=O)(=O)c1ccc(N2C(=O)[C@@H]3[C@H](C2=O)[C@@]2(c4ccccc4)C(=O)[C@]3(c3ccccc3)C(c3ccccc3)=C2c2ccccc2)cc1 | 63% (active) | -10% | 3 | 92% (active) | inactive | inactive | inactive | inactive
O=C(Nc1cccc(-c2csc(-c3nc4ccccc4[nH]3)c2)c1)c1cc(=O)c2ccccc2[nH]1 | 39% | 41% | -2 | 98% (active) | inactive | inactive | inactive | inactive
Fc1ccc([C@H]2N=C(SCCSC3=N[C@H](c4ccc(F)cc4)[C@H](c4ccc(F)cc4)N3)N[C@H]2c2ccc(F)cc2)cc1 | 69% (active) | 18% | -5 | 99% (active) | inactive | inactive | inactive | inactive
CNc1nc(NN=Cc2cc3c(cc2[N+](=O)[O-])OCO3)nc(Nc2cccc(C(F)(F)F)c2)n1 | 60% (active) | -1% | 2 | 101% (active) | inactive | inactive | inactive | inactive
O=C(NC1CCCCN(Cc2ccccc2O)C1)c1cccc(C(F)(F)F)c1 (stereo not given) | 64% (active) | -4% | -6 | 93% (active) | inactive | inactive | inactive | inactive
COc1cc(NCCCCNc2ccc(Cl)c(Cl)c2)nc2ccccc12 | 68% (active) | 22% | 2 | 100% (active) | inactive | inactive | inactive | inactive
